Assay [1] in a line: Tanguay_ZF_120hpf_MORT_legacy: (Legacy) Oregon State University Tanguay Lab 120 Hour Post-fertilization zebrafish Assay for Mortality (AID 2283633). Summed up: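 Brightfield scoring of embryo death (binary) at 24 and 120 hpf; static exposure 6–120 hpf, 28C, sealed and foil-covered. Pronase-dechorionated 5D wild-type larvae, single embryo per well. DMSO 0.64% v/v; trimethyltin chloride 5uM positive control.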

A short description of assay [2]: Tanguay_ZF_120hpf_YSE_legacy: (Legacy) Oregon State University Tanguay Lab 120 Hour Post-fertilization zebrafish Assay for Yolk Sac Edema (AID 2283634). An outline of the steps:
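Binary brightfield scoring of yolk sac edema at 120 hpf; DMSO baseline, gain-of-signal fitting. Dechorionated 5D larvae, one per well, static exposure 6–120 hpf, 28C, 0.64% DMSO. Dead embryos not scored.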

Assay [3] can be described thus: Tanguay_ZF_120hpf_AXIS_legacy: (Legacy) Oregon State University Tanguay Lab 120 Hour Post-fertilization zebrafish Assay for Body Axis Malformation (AID 2283635). Summed up:
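Embryos: 5D wild-type, pronase-dechorionated 4 hpf; static exposure 6–120 hpf, 28C, sealed, dark, 1 embryo/well, 0.64% DMSO. 120 hpf axis malformation scored present/absent; dead embryos excluded. Analysed as gain of signal vs DMSO.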

Assay [4] in a line: Tanguay_ZF_120hpf_EYE_legacy: (Legacy) Oregon State University Tanguay Lab 120 Hour Post-fertilization zebrafish Assay for Eye Malformation (AID 2283636). Summed up:
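Read-out is binary presence or absence of eye malformation, scored by brightfield microscopy at 120 hpf. Single larvae were exposed from 6 hpf in embryo medium containing 0.64% DMSO, with DMSO as baseline.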

Assay [5] can be described thus: Tanguay_ZF_120hpf_SNOU_legacy: (Legacy) Oregon State University Tanguay Lab 120 Hour Post-fertilization zebrafish Assay for Snout Malformation (AID 2283637). Summed up:
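Snout malformation read as a yes/no call on brightfield images of 120 hpf larvae (Tropical 5D strain). Static exposure began at 6 hpf on dechorionated embryos in 0.64% DMSO, with gain of signal analysed versus DMSO controls.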

Assay [6] is described as follows: Tanguay_ZF_120hpf_OTIC_legacy: (Legacy) Oregon State University Tanguay Lab 120 Hour Post-fertilization zebrafish Assay for Otic Vesicle Malformation (AID 2283639). Summed up: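 Tropical 5D wild-type zebrafish embryos were exposed statically in sealed, foil-covered plates at 28C until 120 hpf, with 0.64% (vol/vol) DMSO final. Otic vesicle malformation was scored present/absent by brightfield microscopy, with DMSO as baseline.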

Assay [7] is described as follows: Tanguay_ZF_120hpf_SOMI_legacy: (Legacy) Oregon State University Tanguay Lab 120 Hour Post-fertilization zebrafish Assay for Somite Malformation (AID 2283647). An outline of the steps: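 Binary brightfield scoring of somite defects at 120 hpf in 5D wild-type larvae; one dechorionated embryo per well, static exposure from 6 hpf, 28C, sealed and dark. Final DMSO 0.64%; trimethyltin chloride 5uM positive control.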

Assay [8] is described as follows: Tanguay_ZF_120hpf_CFIN_legacy: (Legacy) Oregon State University Tanguay Lab 120 Hour Post-fertilization zebrafish Assay for Caudal Fin Malformation (AID 2283649). An outline of the steps: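 Dechorionated 5D wild-type zebrafish, static exposure 6–120 hpf, 28C, sealed and dark, 0.64% v/v DMSO final. Binary fin-malformation call at 120 hpf, brightfield; gain of signal vs DMSO baseline.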

A short description of assay [9]: TOX21_p53_BLA_p2_viability: Viability Assessment in the Tox21 HCT-116 p53 Agonism Beta-lactamase Assay, Phase 2 (AID 2283591).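 Note: compound exposure lasted 16 h at 37 °C; actives lower the ATP signal meaning cytotoxicity.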 An outline of the steps: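 Cytotoxicity readout: CellTiter-Glo ATP luminescence, 30 min at room temperature, after the beta-lactamase read. Cells were HCT116 exposed 16 h at 37C to compounds pin-transferred at 217-fold dilution from DMSO stocks.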

Assay [10] addresses Cellular tumor antigen p53 (Homo sapiens) (UniProt P04637). In words: TOX21_p53_BLA_p2_ratio: Tox21 HCT-116 p53 Agonism Beta-lactamase Assay, Ratio, Phase 2 (AID 2283592). Summed up: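 In this cell-based reporter format, HCT116 cells were dosed with chemicals delivered from DMSO by 217-fold dilution and incubated 16 h at 37C. Emission at 460 and 530 nm after 2 h CCF4-AM loading provided the ratio, fitted upward versus DMSO.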

A short description of assay [11]: TOX21_p53_BLA_p3_viability: Viability Assessment in the Tox21 HCT-116 p53 Agonism Beta-lactamase Assay, Phase 3 (AID 2283593).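 Note: cells exposed to compound for 16 h before reading.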 Summed up: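 Cellular ATP was quantified by CellTiter-Glo luminescence, read after 30 min at room temperature. Beforehand, HCT116 cells (4000/well) received compound 5 h post-seeding, 217-fold diluted from DMSO, then incubated 16 h at 37C.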

Assay [12] addresses Cellular tumor antigen p53 (Homo sapiens) (UniProt P04637). In words: TOX21_p53_BLA_p3_ratio: Tox21 HCT-116 p53 Agonism Beta-lactamase Assay, Ratio, Phase 3 (AID 2283596). An outline of the steps: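 HCT116 p53-bla cells (4000/well) given compound in DMSO (217-fold dilution) after 5 h, incubated 16 h at 37C. CCF4-AM substrate 2 h at room temperature; 460/530 nm emission ratio, gain fitted against DMSO.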

Assay [13] can be described thus: TOX21_p53_BLA_p4_viability: Viability Assessment in the Tox21 HCT-116 p53 Agonism Beta-lactamase Assay, Phase 4 (AID 2283597).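 Note: hits lower the luminescence signal meaning cytotoxicity.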 An outline of the steps:
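We seeded HCT116 p53 reporter cells at 4000/well and waited 5 h. We then added compounds in DMSO at a 217-fold dilution and incubated for 16 h. Viability was read as CellTiter-Glo luminescence after 30 min at RT.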

The target in assay [14] is Cellular tumor antigen p53 (Homo sapiens) (UniProt P04637). Description: TOX21_p53_BLA_p5_ratio: Tox21 HCT-116 p53 Agonism Beta-lactamase Assay, Ratio, Phase 5 (AID 2283599). Summed up:
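Beta-lactamase reporter ratio (blue 460 nm over green 530 nm, 405 nm excitation) after 2 h CCF4-AM loading, in HCT-116 cells exposed 16 h at 37 C to compounds pinned at 217-fold dilution. Increases relative to DMSO baseline scored.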

The target is the same in assay [15]. In words: TOX21_p53_BLA_p4_ratio: Tox21 HCT-116 p53 Agonism Beta-lactamase Assay, Ratio, Phase 4 (AID 2283601). Summed up: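 Signal is the blue/green (460nm/530nm) ratio of cleaved versus uncleaved CCF4-AM substrate, read after 2 h substrate loading. Cells were HCT116 carrying the p53-responsive beta-lactamase reporter, dosed 16 h at 37C, 5% CO2; CellTiter-Glo measured in parallel.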

The nature of assay [16]: Tanguay_ZF_120hpf_JAW_legacy: (Legacy) Oregon State University Tanguay Lab 120 Hour Post-fertilization zebrafish Assay for Jaw Malformation (AID 2283638). An outline of the steps: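 Binary jaw-malformation calls at 120 hpf by brightfield imaging; DMSO (0.64% v/v) = baseline. Embryos: 5D wild-type, pronase-dechorionated, one per well from 6 hpf, static exposure, 28C, sealed, dark.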

The nature of assay [17]: Tanguay_ZF_120hpf_PE_legacy: (Legacy) Oregon State University Tanguay Lab 120 Hour Post-fertilization zebrafish Assay for Pericardial Edema (AID 2283640). An outline of the steps:
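Static waterborne exposure, 5D wild-type embryos, 28C, to 120 hpf; final DMSO 0.64% (vol/vol). Binary PE call at 120 hpf by brightfield; fitted upward vs DMSO baseline. 5uM trimethyltin chloride as positive control.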

Assay [18] in a line: Tanguay_ZF_120hpf_PFIN_legacy: (Legacy) Oregon State University Tanguay Lab 120 Hour Post-fertilization zebrafish Assay for Pectoral Fin Malformation (AID 2283648).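 Note: each larva judged yes or no for fin defect by brightfield with dead larvae skipped.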 An outline of the steps: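 5D WT zebrafish; pronase dechorionation 4 hpf; 1 embryo/well at 6 hpf; static exposure to 120 hpf, 28C, sealed, foil-covered; final DMSO 0.64% v/v; 5 uM trimethyltin chloride positive control; fin defect scored yes/no.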

Each structure is given as a SMILES string. Where “and” joins values, the source holds several entries; their conditions need not be identical. Equal entries are not always repeated. Records with an inconclusive call do not appear. Calls of active or inactive are those of the source. Rule for the calls: active = hit-call score of the fitted dose curve at least 0.9, where 1 is the maximum; inconclusive = response in the unintended direction; inactive = score below 0.9.

Chain of Cellular tumor antigen p53 (Homo sapiens) (P04637 whole entry, looked up): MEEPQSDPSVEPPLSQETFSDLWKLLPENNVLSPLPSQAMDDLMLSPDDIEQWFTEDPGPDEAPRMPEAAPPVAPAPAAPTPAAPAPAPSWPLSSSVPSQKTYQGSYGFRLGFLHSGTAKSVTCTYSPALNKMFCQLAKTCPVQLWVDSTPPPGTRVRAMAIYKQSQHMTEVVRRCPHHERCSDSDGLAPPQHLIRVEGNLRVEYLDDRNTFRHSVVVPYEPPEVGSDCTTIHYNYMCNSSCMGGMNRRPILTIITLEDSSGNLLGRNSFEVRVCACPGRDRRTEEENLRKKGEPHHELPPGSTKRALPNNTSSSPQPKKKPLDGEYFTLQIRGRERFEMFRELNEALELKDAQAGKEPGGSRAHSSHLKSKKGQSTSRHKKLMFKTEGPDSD

Turning to `COP(=O)(OC)OC=C(Cl)Cl`, the molecule was classed as inactive in [1], in [2], in [3], in [4], in [5] and in assay [6]. Besides, the outcome in [7] and in assay [8] was inactive.
Regarding `CCC(C)(C)C(=O)OC1=C(c2ccc(Cl)cc2Cl)C(=O)OC12CCCCC2`, the result in assay [9], in assay [10], in assay [13], in assay [15], in [1] and in assay [2] was inactive. Besides, the result in assay [3], in assay [4], in assay [5], in [16], in [6] and in [7] was inactive. Further, the molecule was classed as inactive in assay [8]. Also, the AC50 (in general, the concentration at which the activity in the assay is half-maximal) was 74.9 µM (active) in assay [11], 2.5 µM (active) in assay [12] and 28.4 µM (active) in assay [14].
In the case of `O=C1c2ccccc2C(=O)N1SC(Cl)(Cl)Cl`, the outcome in assay [9], in assay [11], in assay [13], in assay [1], in [2] and in assay [3] was inactive. Moreover, the call in [4], in assay [5], in assay [16], in assay [6], in assay [17] and in [8] was inactive. Further, the AC50 is 7.1 µM (active) and 14.8 µM (active) in [10]; 6.49 µM (active) and 23.1 µM (active) in assay [12]; 14.1 µM (active) and 12.9 µM (active) in assay [14]; 13.5 µM (active) and 22.1 µM (active) in assay [15].
`CCCN(CCC)c1c([N+](=O)[O-])cc(C(F)(F)F)cc1[N+](=O)[O-]`: the molecule was classed as inactive in assay [1], in [2], in [3], in assay [4], in [5] and in [16]. Moreover, the outcome in assay [7], in assay [18] and in assay [8] was inactive.
On to `Clc1ccccc1-c1nnc(-c2ccccc2Cl)nn1`, for which the outcome in assay [1], in [2], in assay [3], in assay [4], in assay [16] and in assay [6] was inactive.
For the molecule `O=[N+]([O-])/N=C1\NCCN1Cc1ccc(Cl)nc1`, the outcome in [1], in assay [2], in [3], in assay [4], in [5] and in assay [16] was inactive. The call in assay [6], in assay [7] and in assay [8] was inactive.
`N#CN`: the molecule was classed as inactive in [1], in assay [2], in [3], in assay [4], in assay [5] and in assay [16]. Moreover, the result in assay [6], in [7] and in assay [8] was inactive.
On to `CCN(CC)C(=O)SCc1ccc(Cl)cc1`, for which the molecule was classed as inactive in [9], in assay [11], in assay [12], in [13], in assay [14] and in [15]. In addition, the call in assay [1], in [2], in assay [3], in [5], in assay [16] and in assay [7] was inactive. Also, in assay [8], the result was inactive.

For the origin of these results see PubChem BioAssay (EPA / NIEHS).
